Test results published in the supplement of paper PMC6555819.

Tests used:
Assay in all cases: PBM binding z-score (relative to random genomic background probes); higher = stronger binding; sequences stand for … in GC…GCGATTGACAGCGTAGAATGAAGG
[1] = test system: RARb homodimer (NR concentration 270 nM)
How it was run: (§1)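 On custom Agilent 4×180K arrays, double-stranded probes with 34-nt variable regions carried direct-repeat seeds, single-nucleotide variants, half-site ablations or random human genomic background. Ligand-free nuclear receptor dimers were applied for 1 h, and binding was read with antibodies against each partner (one per run). Binding z-scores come from regression-normalized fluorescence, with the random background probes as reference.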

[2] = test system: RARg:RXRa (NR concentration 270 nM, RXRa partner concentration 90 nM)
How it was run: as §1

[3] = test system: RARg homodimer (NR concentration 270 nM)
How it was run: as §1

[4] = test system: RXRa DBDmut IVT, anti-RXR (DBD mutation: RXRa K156A/R161A, NR concentration 90 nM)
How it was run: as §1

[5] = test system: RXRa homodimer (NR concentration 180 nM)
How it was run: as §1

[6] = test system: THRa:RXRa (NR concentration 90 nM, RXRa partner concentration 90 nM)
How it was run: as §1

[7] = test system: THRa homodimer (NR concentration 90 nM)
How it was run: as §1

[8] = test system: VDR:RXRa (NR concentration 270 nM, RXRa partner concentration 90 nM)
How it was run: as §1

[9] = test system: VDR homodimer (NR concentration 270 nM)
How it was run: as §1

| Sequence | PBM binding z-score [1] | PBM binding z-score [2] | PBM binding z-score [3] | PBM binding z-score [4] | PBM binding z-score [5] | PBM binding z-score [6] | PBM binding z-score [7] | PBM binding z-score [8] | PBM binding z-score [9] |
| --- | --- | --- | --- | --- | --- | --- | --- | --- | --- |
| CCTACTGGGCCAAAAAGGTCATTAATGCCGATAA | 4.32 | 4.16 | 3.68 | 0.627 | 4.26 | 2.91 | 0.449 | 4.53 | 2.2 |
| CACACTAGGTCAAGGTCAAAGTCGGTTTGTGCCA | 4.95 | 6.21 | 6.6 | 3.28 | 5.76 | 4.44 | 4.03 | 5.17 | 4.95 |
| CCAGACAGGCGAGAAGGTAACTCAGCCTCGATTA | -0.738 | -0.546 | -0.427 | -0.382 | -0.473 | -0.499 | -0.402 | -0.665 | -0.366 |
| TAGCCTAGGTCATGGGCCAGTATACCACGCGAAC | 2.71 | 4.27 | 4.78 | 0.316 | 3.57 | 2.93 | 1.3 | 1.97 | 0.506 |
| TAGCCTATGTCATTGGGCCAGTATAGTACGCATC | -0.0367 | 0.242 | 0.413 | -0.587 | 0.472 | -0.314 | -0.671 | -0.316 | -0.244 |
| CAAACTAGGTCACAGAGGTCAAAGTACGTGCGTA | 5.51 | 7.48 | 7.65 | 3.46 | 7.8 | 4.75 | 2.64 | 7.94 | 6.77 |
| GCATATAGGTAATACAAGGTGAAACTCCGATTGT | 0.806 | 0.886 | 0.775 | 0.602 | 1.06 | 4.51 | 1.21 | 0.732 | 0.121 |
| CTCGAAAGGTCGTGCGCAGGTGAGTATACCAAAC | 2.93 | 5.81 | 3.83 | 1.76 | 5.1 | 3.58 | 0.11 | 3.64 | 0.912 |
| GATACAGGGTCAAGGCCAGGGTACGCGTATTGAT | 3.96 | 5.8 | 4.85 | 2.61 | 5.97 | 3.95 | 1.51 | 4.71 | 2.65 |
| TGAATAAGGTTATAAGATCAGGGAACGTTGCAAA | 0.682 | 1.59 | 1.14 | 0.444 | 1.89 | 1.79 | 0.426 | 0.743 | 0.135 |
| TAGGCTAGGTCAGATCGGGCCAGTATACGCTATA | 2.06 | 2.87 | 3.61 | -0.36 | 1.45 | 4.13 | -0.412 | 0.927 | -0.515 |
| GCAGACAGGTGAAACGCAGATAACTCAGGGTGGC | -0.0268 | 0.355 | 0.45 | -0.555 | 0.883 | 0.121 | -0.589 | -0.407 | -0.804 |
| GCTGCTAGGTCAACTAATGGTCAGCTAAAGCTCG | 3.51 | 5.28 | 5.52 | 1.38 | 2.65 | 2.74 | 0.777 | 1.35 | -0.0577 |
| CGTACAAGGTCAGCAGGTCAGTGAAAGCGACGTG | 5.11 | 6.42 | 6.72 | 3.07 | 5.36 | 3.93 | 2.42 | 4.16 | 1.68 |
| ATCTTTAGGTAAGACTCAGTTCAGTGAAGAACGC | 0.715 | 0.526 | 0.533 | 0.843 | 0.131 | 1.28 | 0.881 | 0.748 | 1.44 |
| TCTAGTTGGTAAAAGGTCACACACTCGAAATGCG | 5.28 | 6.21 | 5.8 | 2.17 | 6.64 | 4.08 | 2.3 | 4.89 | 2.75 |
| AGAATGAGGTTATCCGTAGATCAGGGAAGAAAGT | 0.958 | 2.14 | 1.08 | 1.82 | 2.29 | 2.33 | 0.663 | 1.44 | 0.958 |
| CCTTACGGGTCACTGACAGGTTATATCATTTGGA | 3.45 | 5.75 | 4.58 | 1.64 | 5.22 | 2.96 | 0.162 | 3.81 | 1.32 |
| TAGCCTACGTCATTGGGCCAGTATAGTACGCATC | -0.397 | -0.281 | -0.0336 | -0.739 | -0.232 | -0.688 | -0.62 | -0.617 | -0.718 |
| TCATAAAGGTAATACAGGTGAAAGTCGGCATCTA | 1.09 | 1.3 | 0.722 | 1.78 | 1.67 | 1.7 | 0.207 | 1.72 | 0.435 |
| TGGCCTAGGTCAGATCGGGCCAGTATACGCTATA | 1.79 | 2.62 | 4.12 | -0.787 | 1.19 | 3.53 | -0.553 | 0.424 | -0.622 |
| CCTAGTTGGTCAGTAGGTCACACACCGGATATGA | 3.59 | 3.58 | 3.25 | 0.459 | 2.79 | 2.1 | 1.32 | 1.91 | 1.29 |
| CCTTCTGGGCCAAGGTCATTGATCAGTCAAAGCA | 3.27 | 3.66 | 3.02 | 1.31 | 3.24 | 3.49 | 2.34 | 3.17 | 2.71 |
| CCTACTGGGCCATTCAGAGTTCATTGATCATATG | 2.64 | 2.54 | 1.23 | 2.26 | 1.28 | 1.12 | 0.0171 | 3.5 | 5.74 |

| Sequence | PBM binding z-score [1] | PBM binding z-score [2] | PBM binding z-score [3] | PBM binding z-score [4] | PBM binding z-score [5] | PBM binding z-score [6] | PBM binding z-score [7] | PBM binding z-score [8] | PBM binding z-score [9] |
| --- | --- | --- | --- | --- | --- | --- | --- | --- | --- |
| GCTATTTGTTGAAAGGGCAACCGAATGATTCTCG | 2.2 | 1.01 | 1.26 | 1.28 | 0.98 | 0.638 | 0.181 | 0.521 | 0.657 |
| GCTAGTTGGTCAGTAAAAGATCACACACCGGTCG | 0.519 | 0.262 | 0.586 | -0.0346 | 0.0545 | -0.299 | -0.336 | -0.204 | -0.296 |
| CAAACTAGGTCAAAGGGCAAAGTCGAGCCAACCA | 3.81 | 6.04 | 5.28 | 1.76 | 7.35 | 3.56 | 0.847 | 3.83 | 1.06 |
| AGAATGAGGTTACCAACGATCAGGGAAACGCTTG | 0.885 | 1.97 | 1.6 | 1.08 | 2.45 | 2.75 | 0.794 | 1.28 | 0.331 |
| AGAACGAGGGCACGCTGTGTTGATAGCAGAGTAG | 1.05 | 1.82 | 2.12 | 1.76 | 1.23 | 1.53 | -0.0988 | 0.783 | 0.651 |
| TTAACAAGGTGAAGGTCGTTGATCCCTCTGTAGA | 1.5 | 1.38 | 1.26 | 0.219 | 1.88 | 2.4 | 0.923 | 1.35 | 0.715 |
| TCGAGTAGGTTAGGGGCATTCACAATGGCGTCGA | 0.776 | 0.234 | 0.502 | 0.518 | 0.424 | 1.06 | 0.276 | 0.522 | 1.04 |
| AACTCTAGGTAACAAGTTCAGTGAAAGAGAGGAC | 1.66 | 1.03 | 1.2 | 1.13 | 0.731 | 1.4 | 0.448 | 1.61 | 2.39 |
| TCTTGTAGATCAACAGGATGTTAAGAAAGATCGA | -0.63 | 0.136 | 0.033 | 0.72 | 0.385 | -0.148 | -0.851 | 0.149 | -0.332 |
| CCTACTGGGCCACGAAAGGTCATTAATTCAGTGA | 4.39 | 4.33 | 3.75 | 0.737 | 4.52 | 3.67 | 1.04 | 3.74 | 2.25 |
| CCGCCTGGGGCAAAGGTTACCATACTCAGTACGA | 2.28 | 3.48 | 1.78 | -0.0654 | 3.55 | 2.05 | 0.443 | 1.48 | 0.257 |
| GCTCGGAGGACAAGGTCAGATCTTTGTCCGTAGA | 3.06 | 3.19 | 3.28 | 0.628 | 2.46 | 3.17 | 1.58 | 1.61 | 0.872 |
| CGTACTGGGCCATCAGGTCATTGATATCAACGTT | 2.7 | 2.08 | 2.17 | 0.587 | 1.44 | 3.17 | 3.18 | 1.97 | 1.98 |
| TCTAGCAGGCCAGAGGGTCTCTCAAGAGGTACGG | -0.406 | -0.564 | -0.595 | -0.155 | -0.223 | -1.48 | -0.98 | -0.687 | -0.83 |
| ACAATTAGTTGAGACGAGGGCAACCGATAGGTTG | 1.5 | 0.974 | 0.94 | 0.611 | 0.718 | 2.74 | 0.375 | 0.691 | 1.07 |
| CCTACTGGGCCAAAAAGGTCATTCATGCCGATAA | 4.58 | 5.14 | 5.18 | 0.771 | 6.01 | 3.24 | 0.431 | 4.88 | 3.01 |
| CCCACTGGGGCAAGGTTACCATAACGCACAGCCA | 1.4 | 1.18 | 1.2 | -1.3 | 1.09 | 1.23 | 0.178 | 0.132 | -0.227 |
| CGAACTAGGTCAGAAAAGGACAGTGAAGGATGAT | 2.62 | 2.78 | 3.84 | 0.166 | 0.978 | 3.91 | 0.0421 | 0.459 | -0.122 |
| CCGACTGGGGCAATGTTACCATAACGCACAGCCA | -0.131 | 0.0448 | 0.359 | -0.0343 | -0.0938 | -0.53 | -0.342 | -0.586 | -0.569 |
| GCTATTAGTTGAAATGGCAACCGAATGATTCTCG | -0.503 | -0.0997 | 0.311 | 0.893 | -0.164 | -0.279 | -0.241 | -0.304 | 0.0264 |
| TTACCAAGGTGAGATGAGGTCGTTGATCCAACTC | 1.54 | 1.49 | 1.26 | 0.446 | 1.85 | 4.77 | 2 | 4.7 | 2.31 |
| GCTGCTTGGTCAACTGATGGTCAGCTAAAGCTCG | 0.641 | 0.828 | 0.795 | 0.0652 | -0.182 | -0.283 | -0.699 | -0.687 | -1.25 |
| AGAATGAGGTTATACATAGATCAGGGAAGAAAGT | 0.905 | 2.03 | 1.38 | 1.27 | 2.42 | 2.19 | 0.855 | 1.5 | 1.24 |
| CGAACTAGGCCAAGGACAGTGAATCTCCGCACGC | 0.591 | -0.0156 | 0.663 | 0.163 | -0.0922 | 1.35 | 0.94 | -0.579 | -0.0931 |
